High-throughput results: PubChem BioAssay, National Center for Advancing Translational Sciences (NCATS)
G9a block: G9a (human) methyltransferase inhibition; Potency, µM (series often up to 102 µM), without a hit: at the highest dose activity, negative = inhibition, most hits filed as inhibitors; hit rate 8.8% among 350,000; G9a H3K9 monomethylation, AlphaScreen, 2 h; Q96KQ7; note: potency is the fitted concentration of half-maximal effect; % is set by controls: 0 for no effect and ±100 for the full control effect; nearly all actives have a fitted effect of over 75% in size
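Quantitative HTS format: methyltransferase activity on a biotin-tagged H3K9 peptide is measured by AlphaScreen, using a rabbit anti-monomethyl-H3K9 antibody with streptavidin donor and anti-IgG acceptor beads. Final levels are 20 nM enzyme, 500 nM peptide, 20 uM SAM; 2 h RT.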
BAZ2B block: inhibitors of human BAZ2B bromodomain; AlphaScreen BAZ2B-H3K14Ac peptide displacement; Potency, µM (titrated, usually from 114 µM), for inactives: top-dose activity change, negative = inhibition, usual class: inhibitors; AID 504333; hit rate 4.4% among 360,000; note: potency is the fitted concentration of half-maximal effect; % is set by controls: 0 for no effect and ±100 for the full control effect; nearly all actives have a fitted effect of over 60% in size
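Protein-peptide AlphaScreen: BAZ2B 50 nM, b-H3K14Ac 50 nM, 1x PBS pH 7.4 + 0.01% Tween-20. Preincubation 30 min RT; cpd 30 min RT (top 110 uM); beads 20 min RT, light-protected.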
Six1-Eya2 inh: inhibitors of human Six1/Eya2 interaction; AlphaScreen GST-Six1/His-Eya2 binding, biochemical; stronger effect = lower value; activity change, % (test concentration not listed); hit rate 0.56% among 360,000; AID 651725; in the data active = activity change below about -65%; inconclusive = mostly about -30% to -63%; note: % is set by controls: 0 for no effect and ±100 for the full control effect
Target sequence (O00167 whole entry, looked up): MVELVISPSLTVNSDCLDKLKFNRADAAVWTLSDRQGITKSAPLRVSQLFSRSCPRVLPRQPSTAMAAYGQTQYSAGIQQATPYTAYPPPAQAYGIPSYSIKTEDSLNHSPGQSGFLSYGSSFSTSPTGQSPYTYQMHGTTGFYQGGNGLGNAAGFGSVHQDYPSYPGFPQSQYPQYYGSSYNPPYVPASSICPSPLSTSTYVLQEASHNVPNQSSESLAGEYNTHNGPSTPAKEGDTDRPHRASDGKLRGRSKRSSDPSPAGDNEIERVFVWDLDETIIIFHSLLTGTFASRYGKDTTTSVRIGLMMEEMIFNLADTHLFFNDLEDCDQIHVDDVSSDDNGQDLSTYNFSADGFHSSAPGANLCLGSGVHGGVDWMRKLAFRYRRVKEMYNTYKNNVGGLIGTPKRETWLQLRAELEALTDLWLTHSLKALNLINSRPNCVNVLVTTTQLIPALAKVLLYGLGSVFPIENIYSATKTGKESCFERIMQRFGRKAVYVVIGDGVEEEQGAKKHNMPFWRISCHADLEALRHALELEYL
Target sequence (Q15475 whole entry, looked up): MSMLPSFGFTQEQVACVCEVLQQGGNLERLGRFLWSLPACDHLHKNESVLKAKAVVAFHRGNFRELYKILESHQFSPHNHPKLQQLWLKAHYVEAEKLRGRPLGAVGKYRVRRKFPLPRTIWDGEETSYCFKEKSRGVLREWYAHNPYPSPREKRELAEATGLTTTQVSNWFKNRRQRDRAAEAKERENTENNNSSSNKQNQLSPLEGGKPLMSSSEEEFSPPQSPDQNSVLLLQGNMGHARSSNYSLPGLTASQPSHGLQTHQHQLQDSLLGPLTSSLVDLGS
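GST-Six1 + His-Eya2 (5X stock: 250/500 nM); Tris pH 8.0, 300 mM NaCl, 0.05% BSA, 0.02% Tween 20; GSH donor/Ni acceptor beads; 1 h 37 °C dark; AlphaScreen readout.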
CtBP-E1A blk: blocks the CtBP interaction with E1A | activity change, % (no concentration beside the values) | hit rate 0.49% among 340,000 | AlphaScreen GST-E1A/His-CtBP binding, 1536-well; stronger effect = lower value | AID 651724; in the data active = activity change below about -65%; inconclusive = mostly about -30% to -63%; note: % is set by controls: 0 for no effect and ±100 for the full control effect
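Steps: dispense buffer (Tris pH 8.0, NaCl 300 mM, TCEP 1 mM, BSA, Tween 20); add 5X protein mix (GST-E1A, His-CtBP, 125 nM each); pin 23 nL compound; 2 h at 37 °C, dark; add 5X beads (50 ug/mL); 1 h; read.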
HP1b chromo inh: inhibitors of HP1-beta chromodomain binding to methylated histone tails; P83916; AlphaScreen HP1-beta / biotin-H3K9me3 peptide binding; Potency, µM (doses to about 114 µM), for inactives: top-dose activity change, negative = inhibition, usual class: inhibitors; hit rate 0.56% among 390,000; AID 540317; note: potency is the fitted concentration of half-maximal effect; nearly all actives have a fitted effect of over 70% in size
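Compound inhibition of the preformed complex between 50 nM HP1-beta and 50 nM biotinylated H3K9me3 peptide was read by AlphaScreen. Buffer was PBS pH 7.4 with 0.01% Tween-20. Incubations ran 30 min at room temperature, with 10 ug/mL donor/acceptor beads.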
JMJD2A Tudor inh: JMJD2A Tudor domain (human) inhibition; O75164; AlphaScreen JMJD2A-Tudor / H3K4me3 peptide binding; Potency, µM (series often up to 114 µM), for the others: top-dose activity change, negative = inhibition, hits mostly inhibitors; hit rate 4.4% among 390,000; AID 504339; note: potency is the fitted concentration of half-maximal effect; % is set by controls: 0 for no effect and ±100 for the full control effect; nearly all actives have a fitted effect of over 50% in size
Starred values were filed as active, the others as inactive; ? = inconclusive; . = no result given; [ ] = remark or other dose. Shown are actives, neighbours in structure and some others; about 10% of the full set was active somewhere. Unless noted, calls come from the whole dose curve; as a rule, active = well fitted inhibition curve with a large enough effect; inconclusive = small, poorly fitted or top-dose-only effect; inactive = no such curve, though single readings can be large or run the other way.

SMILES | G9a block | BAZ2B block | Six1-Eya2 inh | CtBP-E1A blk | HP1b chromo inh | JMJD2A Tudor inh
NS(=O)(=O)c1ccc(NC(=O)CSC2CCCCC2)cc1 | ? | -1% | -4 | 3 | -18% | 28µM*
COc1cccc(/C=C2/SC(=S)N(CC(=O)NNC(=O)c3ccccc3OC)C2=O)c1 | -2%[59 µM] | -14% | -8 | -17 | 31% | 0%
CCC(=C(CC)c1ccc(O)cc1)c1ccc(O)cc1 | 11%[21.5 µM] | . | . | . | . | .
COc1ccc(NC(=O)CSc2ncc3c(n2)-c2ccccc2N(C)S3(=O)=O)cc1Cl | 2%[59 µM] | 1% | . | . | 6% | -11%
O=C(NCC(c1ccc2c(c1)OCO2)N1CCOCC1)c1ccccc1F (configuration not stated) | ? | 5% | . | . | 25%[57 µM] | -32%
O=C(NCCCCCCNC(=O)ON=C1CCCCC1)ON=C1CCCCC1 | 26%[59 µM] | . | . | . | . | .
Cc1ccc2ccc3cccnc3c2n1 | . | . | ? | -90* | 62% | ?
CCOc1ccc(OCC)c(NC(=O)Cn2cccc2)c1 | -8%[59 µM] | -36% | -20 | -19 | 14% | -12%
CCc1ccc(NC(=O)CSc2nc3nccnc3c(=O)n2CCc2c[nH]c3ccccc23)cc1 | 7%[59 µM] | -22% | . | . | 39% | -5%
O=[N+]([O-])c1cc(C(F)(F)F)ccc1NCCc1c[nH]c2ccc(O)cc12 | ? | 40µM* | ? | -12 | ? | 22µM*
Cc1n[nH]c(=S)n1/N=C/c1ccc(-c2ccc(Cl)cc2)o1 | . | . | -2 | 7 | 44% | -9%
Cc1cc(-c2ccc(C)c(S(=O)(=O)N3CCCC(C)C3)c2)on1 (configuration not stated) | 14%[59 µM] | 35% | . | . | 67% | 21%
CC1(C(=O)CSc2nc3ccccc3[nH]2)CCC(=O)O1 (configuration not stated) | ? | -5% | 5 | -4 | 9% | -14%
CCOc1ccc(OCC)c(NC(=O)CN2CCN(CC(=O)NC(C)C)CC2)c1 | . | ? | 3 | . | ? | 28µM*
CCCCOC(=O)c1ccc(NC(=O)c2cc(-c3cccs3)on2)cc1 | -23%[59 µM] | -3% | . | . | 31% | -2%
O=C(CC1SC2=NCCN2C1=O)Nc1ccc(Br)cc1 (configuration not stated) | 17%[59 µM] | 11% | 4 | 1 | 20% | -18%
CCC(=O)Nc1cc(SCCO)cc([N+](=O)[O-])c1 | 16% | -26% | 0 | -17 | 27% | -6%
CN(C)c1ccc(NS(=O)(=O)c2cccc(Cl)c2)cc1 | ? | 45µM* | -17 | -10 | ? | 32µM*
CCn1ncc(NC(=S)Nc2ccc3c(c2)OCO3)c1C(N)=O | 20µM* | -32% | 7 | -1 | -11% | -3%
Cn1c(SCC(=O)NCCc2ccccc2)nnc1-c1ccco1 | 12%[12.7 µM] | 4% | 1 | 3 | -12% | 89µM*
CC(C)C[C@@H](CNCC(=O)[C@H](Cc1c[nH]c2ccccc12)NC(=O)c1[nH]cnc1C(=O)N[C@H](CN)CC(C)C)NC(=O)c1nc[nH]c1C(=O)N[C@@H](CC(=O)O)C(=O)O | . | . | -25 | ? | ? | 40µM*
COc1ccc(C(=O)NC(=S)Nc2cccnc2)cc1OC | 50µM* | -34% | -4 | 2 | 13% | -14%
COc1ccc(NC(=O)c2cccc3c(=O)c4c([nH]c23)CCCC4)cc1 | -25%[59 µM] | -15% | . | . | 38% | -2%
COc1ccc(-c2cc(=O)oc3cc(OC(C)C(=O)NC(Cc4c[nH]c5ccc(O)cc45)C(=O)O)ccc23)cc1 (configuration not stated) | 50µM* | 50µM* | -29 | -14 | 0% | -27%
CCC(=O)NC(=S)Nc1ccc(NC(=O)c2ccc(C)c([N+](=O)[O-])c2)cc1 | 7.9µM* | -3% | -2 | 2 | 26% | -3%
SMILES | G9a block | BAZ2B block | Six1-Eya2 inh | CtBP-E1A blk | HP1b chromo inh | JMJD2A Tudor inh
CCCCc1ccc(-c2nc(N)n[nH]2)cc1 | 0% | -3% | -1 | -12 | 24% | -13%
Cc1nnc2sc(-c3ccc(-c4ccc(Cl)c(C(F)(F)F)c4)o3)nn12 | 50µM* | 9% | -1 | 0 | 14% | ?
COc1ccc(C(=O)C2C(=O)C(=O)N(Cc3ccco3)C2c2cccs2)cc1 (configuration not stated) | . | . | . | . | -16%[57 µM] | -20%[57.1 µM]
O=C(O)CN1C(=O)/C(=C\c2cn(-c3ccccc3)nc2-c2ccccc2)SC1=S | 11µM* | ? | 11 | -10 | -21%[57 µM] | 50µM*
CCn1c2ccccc2c2cc(CN3CCN(Cc4ccc(OC)c(OC)c4)CC3)ccc21 | ? | 45µM* | . | . | ? | 4.5µM*
COC(=O)c1[nH]c2ccc(C)cc2c1NC(=O)CN1CCc2cc(OC)c(OC)cc2C1 | 50µM* | ? | -19 | -22 | 16% | -26%
Clc1ccc2c(c1)NC(c1ccncc1)=NC(c1cccs1)=N2 | 28µM* | ? | . | . | -5% | ?
Cn1nccc1C(=O)N/N=C/c1c(O)ccc2ccccc12 | 21% | ? | -87* | -83* | 51% | -21%
N#Cc1cccc(NC(=O)COC(=O)CCc2nc3ccccc3c(=O)[nH]2)c1 | 13µM* | -29% | 2 | 1 | 45% | -1%
O=C(/C=C/c1ccc(Br)cc1)Nc1ccc(S(=O)(=O)Nc2ncccn2)cc1 | . | 89µM* | 0 | . | 33% | -14%
COc1ccc(-c2nnc3n2N=C(c2ccc(OC)cc2OC)CS3)cc1 | . | . | . | . | . | -29%
CCCCCCCCCCCCCCCC(=O)O | 29%[59 µM] | . | . | . | . | .
Nc1nc(C23CC4CCC(CC(C4)C2)C3)cs1 | ? | -9% | -1 | 2 | -1% | -24%
N#CCCn1c(=O)c(-c2cccs2)nc2cnc(N3CCNCC3)nc21 | -16%[12.7 µM] | . | . | . | . | .
CCOC(=O)C1CCN(C(=S)NC(=O)c2cccs2)CC1 | 40µM* | -22% | -3 | 1 | ? | -35%
Cc1cccc(Cn2c(C)c(CNC3CCCCC3)c(C(=O)O)c2C)c1 | -2%[59 µM] | -5% | . | . | 15% | -18%
CCOC(=O)c1ccc(NC(=O)C2CCCN(c3ncnc4onc(-c5ccc(F)cc5)c34)C2)cc1 (configuration not stated) | -3%[59 µM] | 6%[57.1 µM] | . | . | 32% | 3%
CCCC(C)NS(=O)(=O)c1ccccc1 (configuration not stated) | -1% | 12% | -1 | 11 | 38% | 7%
